LDHA inh = blocks human lactate dehydrogenase A. P00338. purified LDHA, NADH/diaphorase-resazurin fluorescence; active compounds read low. activity change, % (values are at about 110 or 230 µM). actives 0.15% (n = 480,000); in the data active = activity change below about -30%; inconclusive = mostly about -25% to -30%;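 also: plate controls were DMSO wells for no effect and wells without enzyme for full effect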
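Resorufin fluorescence (ex540/em590), read at 0 and 20 min after diaphorase/resazurin addition, reports the NADH left after a 5 min room-temperature reaction of 2 nM human LDH5 with 0.06 mM NADH and 0.2 mM pyruvate.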
RORg inh = blocks mouse ROR gamma transcriptional activity. P51450. Drosophila S2 Gal4-RORgamma UAS-luciferase reporter, 20 h. Potency, µM (titrated, usually from 53.6 µM), inactives show top-dose activity change, negative = inhibition, usual class: inhibitors. actives 5.4% (n = 310,000). AID 2551; also: potency is read from the fitted curve at half-maximal effect; nearly all actives have a fitted effect of over 60% in size
Target sequence (P51450 whole entry, looked up, the tested form may be a part): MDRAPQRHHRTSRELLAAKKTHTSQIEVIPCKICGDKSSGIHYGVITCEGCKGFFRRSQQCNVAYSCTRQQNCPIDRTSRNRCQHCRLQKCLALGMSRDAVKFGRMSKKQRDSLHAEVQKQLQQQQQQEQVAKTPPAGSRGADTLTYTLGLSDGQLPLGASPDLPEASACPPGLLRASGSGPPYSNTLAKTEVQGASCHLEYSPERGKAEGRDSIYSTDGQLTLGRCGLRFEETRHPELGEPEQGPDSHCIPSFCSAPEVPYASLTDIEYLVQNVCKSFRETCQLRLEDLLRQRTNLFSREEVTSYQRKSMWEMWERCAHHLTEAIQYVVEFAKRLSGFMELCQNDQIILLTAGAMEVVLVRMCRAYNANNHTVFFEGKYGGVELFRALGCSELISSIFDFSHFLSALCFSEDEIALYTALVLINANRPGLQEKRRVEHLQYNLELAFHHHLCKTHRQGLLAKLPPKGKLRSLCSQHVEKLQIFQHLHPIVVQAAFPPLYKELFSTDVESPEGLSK
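Luciferase reporter read in Schneider cells carrying Gal4-RORγ (mouse) and UAS-Photinus luciferase; cells given compound 1 h before 700 uM copper sulfate induction, then incubated 20 h at ambient temperature.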
TDP1 cell noCPT = qHTS for Inhibitors of human tyrosyl-DNA phosphodiesterase 1 (TDP1): qHTS in cells in absence of CPT. actives 15% (n = 420,000). Potency, µM (highest dose often 46.2 µM), for inactives: at the top dose activity change, negative = growth inhibition, hits mostly inhibitors. DT40 Tdp1-/- hTDP1 cells, no CPT, ATP luminescence, 48 h. AID 686978, 2013; also: potency is read from the fitted curve at half-maximal effect; nearly all actives have a fitted effect of over 55% in size
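Seeded 400 DT40-hTDP1 cells/well (vehicle DMSO, no 20 nM CPT); pinned compounds; ≥48 hr at 37 °C; CellTiter-Glo luminescence as viability measure.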
VP16 counter = Gal4-VP16 reporter inhibition counter-screen; Potency, µM (titrated, usually from 53.6 µM), for inactives: at the top dose activity, negative = inhibition, most hits filed as inhibitors; Drosophila S2 Gal4-VP16 UAS-luciferase, luminescence, 20 h; AID 2546; actives 3.5% (n = 310,000);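 also: Gal4-VP16 expression switched on by copper sulfate through the metallothionein promoter; potency is read from the fitted curve at half-maximal effect; nearly all actives have a fitted effect of over 50% in size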
DT40 TDP1 CPT = growth inhibition of DT40 Tdp1-/-;hTDP1 cells with camptothecin (screen for TDP1 inhibitors); chicken DT40 Tdp1-/-;hTDP1 cells + 20 nM CPT, ATP luminescence, 48 h; Potency, µM (doses to about 46.2 µM), without a hit: at the top dose activity change, negative = growth inhibition, actives largely listed as inhibitors; actives 12% (n = 420,000); also: potency is read from the fitted curve at half-maximal effect; nearly all actives have a fitted effect of over 55% in size
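Chicken DT40 Tdp1-/- cells complemented with human TDP1, 400 cells/well, exposed to compounds plus 20 nM camptothecin for at least 48 h at 37 C; viability read as ATP content by CellTiter-Glo luminescence.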
IL1B secr inh = inhibitors of inflammasome signaling (IL-1 beta secretion); THP-1 LPS/ATP IL-1B secretion, AlphaLISA, 16 h; active compounds read low; activity change, % at 57.5 µM; actives 4.7% (n = 360,000); AID 743279; in the data active = activity change below about -50%; inconclusive = mostly about -30% to -49%
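THP-1 cells pretreated 1 hr with compounds (up to 57.5 uM final), then stimulated with LPS (250 ng/mL final) plus ATP (1.25 mM final); secreted IL-1B measured by AlphaLISA after 16 hr, decreased signal indicating inhibition.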
Starred values were filed as active, the others as inactive; ? = inconclusive; . = no result shown; [ ] = remark or other dose. In the library only some 18% were active in any assay of this set; here they are far more common. Unless noted, calls follow the shape of the dose curve; as a rule, active = well fitted curve in the direction sought with a large enough effect; inconclusive = small, poorly fitted or top-dose-only effect, or another doubt; inactive = no such curve, though single readings can be large; an effect the other way counts as inactive or inconclusive. Unless noted, % is scaled to controls: 0 for no effect and ±100 for the full control effect.

SMILES	LDHA inh	RORg inh	TDP1 cell noCPT	VP16 counter	DT40 TDP1 CPT	IL1B secr inh
COc1ccc(CCNc2oc(COc3ccc(Cl)cc3)nc2C#N)cc1OC	-1	.	12µM*	.	13µM*	.
COC(=O)c1cnc(Oc2ccc(NC(=O)NC(=O)c3c(F)cccc3F)cc2)cc1C(F)(F)F	-2	-17%	?	-8%	-6%	35
CC(C)CNC(=O)N1CCC2(CC1)Nc1ccccc1-n1cccc12	-2	.	.	.	.	.
Cc1ccccc1-n1c(SC(C)C(=O)c2ccc(Br)cc2)nnc1N1CCOCC1 (stereo unspecified)	6	.	.	.	.	.
CC(C)c1ccc(Nc2cc(C(=O)NCCCN(C)Cc3ccccc3)c3ccccc3n2)cc1	1	.	?	.	9.2µM*	.
CN1CCOC(CNC(=O)Cc2ccc(F)c(Br)c2)C1 (stereo unspecified)	11	.	.	.	.	.
CSc1ccccc1C(=O)NCC1Cc2cc(F)cc(-c3cnccn3)c2O1 (stereo unspecified)	.	.	?	.	21µM*	.
Cc1cccc(C)c1NC(=O)C(c1cc2ccccc2o1)N1CCC(c2ccccc2)CC1 (stereo unspecified)	-6	.	15µM*	.	16µM*	25
O=C(NNC(=O)c1ccccn1)c1cccc([N+](=O)[O-])c1	6	10µM*	16µM*	?	16µM*	108
Cc1ccccc1OCCCCCCN1CCNCC1	-3	.	16µM*	.	23µM*	-74*
COc1ccc(OC)c2[nH]c(=O)c(CCNC(=O)c3ccc(S(=O)(=O)N4CCCCC4)cc3)cc12	1	31%	?	-1%	?	20
Nc1nc(NCC2CCCO2)nc(NCC2CCCO2)c1[N+](=O)[O-] (stereo unspecified)	-1	1%	0%	-6%	-10%	27
Cc1oc(-c2ccccc2)nc1C(=O)N1CCN(CC(=O)N2CCOCC2)CC1	4	.	.	.	.	.
COc1ccc([C@@H]2CC(=O)C3=C(C2)Nc2[nH][nH]c(=O)c2[C@H]3c2ccccc2C(F)(F)F)cc1OC	-1	.	.	.	.	.
O=C(NNC(=S)NC(=O)c1cccc([N+](=O)[O-])c1)c1ccc(Br)cc1	-5	11µM*	21µM*	?	16µM*	73
COCCNc1nc2c(c(=O)[nH]c(=O)n2C)n1CCC(C)C	16	.	.	.	.	.
Cc1cccc(/C=C/C(=O)O)c1C	0	.	.	.	.	.
COc1cc(OC)cc(C(=O)NC(=S)Nc2ccc3c4c(cccc24)CC3)c1	9	?	-17%	5.6µM*	-29%	-1
COc1ccc(C2C(C(=O)c3ccccc3)=C(C)Nc3nc4ccccc4n32)cc1OC (stereo unspecified)	-9	-31%	15µM*	7%	?	0
CN(C)c1ccc(/C=C/c2ccnc3c(-c4ccccc4)cccc23)cc1	.	.	?	.	11µM*	.
CCOc1ccc(Cn2c(=O)c3sccc3n(CC(=O)NCc3ccc4c(c3)OCO4)c2=O)cc1	1	.	.	.	.	.
CN(C)CCNC(=O)c1ccc(Sc2ccc(Br)cc2)c([N+](=O)[O-])c1	0	-31%	23µM*	-21%	16µM*	-70*
COCCCNC(=O)C1CCN(C(=O)c2ccc(-n3ccc4ccccc43)s2)CC1	1	.	16µM*	.	18µM*	.
COC(c1ccccc1)c1nnc(CCC(=O)N2CCCCCCC2)o1 (stereo unspecified)	2	7%	-15%	-11%	-6%	19
COc1ccc(CCNc2cc(C)nc3c(-c4ccccc4OC)cnn23)cc1OC	8	-17%	18µM*	-8%	?	-4
SMILES	LDHA inh	RORg inh	TDP1 cell noCPT	VP16 counter	DT40 TDP1 CPT	IL1B secr inh
CCCNC(=O)C1(C)CCCN(CCOc2ccccc2)C1 (stereo unspecified)	-8	.	?	.	?	-15
CCOC(=O)N1CCN(C(=O)Nc2ccc3nc(C)sc3c2)CC1	-7	16%	0%	-5%	-12%	-1
C(=C\c1ccccc1)/CN1CCN(C(c2ccnc3ccccc23)c2nnnn2C2CCCC2)CC1 (stereo unspecified)	-4	.	15µM*	.	?	-29
CC(NC(=O)CC1C=CCC1)c1cccs1 (stereo unspecified)	8	.	.	.	.	.
CC(Oc1ccc(C(F)(F)F)cc1)C(=O)NC1(C#N)CCCCC1 (stereo unspecified)	8	.	.	.	.	.
Cc1ccc(S(=O)(=O)c2c(N)n(CCCO)c3nc4ccccc4nc23)cc1	-6	26%	-19%	2%	12%	-13
Cc1ccc(S(=O)(=O)c2cn(C)c3cc(N4CCCC(C)C4)c(F)cc3c2=O)c(C)c1 (stereo unspecified)	-2	.	23µM*	.	23µM*	.
Cc1ccc(-c2cc(C(F)F)n3ncc(C(=O)N4CCc5ccccc54)c3n2)cc1	0	0%	1.8µM*	0%	1.8µM*	44
CNC(=O)C1CCN(S(=O)(=O)c2c(C)noc2/C=C/c2cccc(OC)c2)CC1	-3	-8%	-15%	1%	3%	-20
CCCC(c1nnnn1C1CCCC1)N1CCN(c2ccccc2F)CC1 (stereo unspecified)	-3	-16%	23µM*	3%	?	1
CCOc1c2ccc(C(=O)NCc3ccco3)cc2nn1CC	5	-2%	-5%	0%	-3%	8
Cc1ccc2cc(/C=C/C(=O)c3c(C)coc3C)c(Cl)nc2c1	5	.	.	.	.	.
C=CCN(CC=C)C(=S)Nc1ccc2nsnc2c1	13	3.5µM*	?	6.3µM*	-18%	45
Clc1ccc(NC2(c3nnnn3C3CCCCC3)CCCCC2)cc1	-13	9%	21µM*	-6%	18µM*	3
COc1ccc(C(=O)C(C)Oc2cccc(NC(=O)c3cccc([N+](=O)[O-])c3)c2)cc1 (stereo unspecified)	-4	?	21µM*	-16%	?	-18
Cc1cc(C)c2cc(C=O)c(Cl)nc2c1	-10	-3%	1µM*	4%	1.2µM*	36
COc1ccc(Cl)c(N2CCN(CCCNC(=O)Nc3ccc(C)cc3)CC2)c1	-1	0%	?	-4%	?	-56*
CCN(Cc1ccccc1)C(=S)Nc1ccc(C)cc1C	0	.	.	.	.	.
O=C(Nc1ccc(S(=O)(=O)N2CCOCC2)cc1)c1cc(-c2cc(Cl)ccc2O)n[nH]1	-2	-17%	5.8µM*	-21%	6.5µM*	?
